Shown are actives, neighbours in structure and some others; about 4% of the full set was active somewhere.
Mtb FBA inh: inhibits M. tuberculosis FBA enzyme | P9WQA3 | purified M. tuberculosis FBA, fluorescence read-out | inhibition, % at 1 µM | hit rate 2.3% among 360,000
Mtb betalactam: beta-lactam sensitization of Mtb H37Rv; M. tuberculosis H37Rv growth with meropenem, percent inhibition; inhibition, % at 25 µM; hit rate 0.27% among 330,000; AID 434955; call rule not given here;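 note: growth measured after seven days incubation then overnight dye step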
UGM FP inh: inhibitors of M. tuberculosis UDP-galactopyranose mutase. hit rate 0.06% among 320,000. purified UGM, fluorescence polarization probe displacement. P9WIQ1. inhibition, % at 10 µM; in the data active = inhibition above about 10%, passing the limit was not always enough
RecA splice inh: blocks M. tuberculosis RecA intein splicing; cell-free RecA intein splicing, fluorescence; P9WHJ3; hit rate 0.75% among 290,000; inhibition, % (test concentration not listed); AID 2221; in the data active = inhibition above about 30%
Target sequence (P9WHJ3 whole entry, looked up, canonical isoform): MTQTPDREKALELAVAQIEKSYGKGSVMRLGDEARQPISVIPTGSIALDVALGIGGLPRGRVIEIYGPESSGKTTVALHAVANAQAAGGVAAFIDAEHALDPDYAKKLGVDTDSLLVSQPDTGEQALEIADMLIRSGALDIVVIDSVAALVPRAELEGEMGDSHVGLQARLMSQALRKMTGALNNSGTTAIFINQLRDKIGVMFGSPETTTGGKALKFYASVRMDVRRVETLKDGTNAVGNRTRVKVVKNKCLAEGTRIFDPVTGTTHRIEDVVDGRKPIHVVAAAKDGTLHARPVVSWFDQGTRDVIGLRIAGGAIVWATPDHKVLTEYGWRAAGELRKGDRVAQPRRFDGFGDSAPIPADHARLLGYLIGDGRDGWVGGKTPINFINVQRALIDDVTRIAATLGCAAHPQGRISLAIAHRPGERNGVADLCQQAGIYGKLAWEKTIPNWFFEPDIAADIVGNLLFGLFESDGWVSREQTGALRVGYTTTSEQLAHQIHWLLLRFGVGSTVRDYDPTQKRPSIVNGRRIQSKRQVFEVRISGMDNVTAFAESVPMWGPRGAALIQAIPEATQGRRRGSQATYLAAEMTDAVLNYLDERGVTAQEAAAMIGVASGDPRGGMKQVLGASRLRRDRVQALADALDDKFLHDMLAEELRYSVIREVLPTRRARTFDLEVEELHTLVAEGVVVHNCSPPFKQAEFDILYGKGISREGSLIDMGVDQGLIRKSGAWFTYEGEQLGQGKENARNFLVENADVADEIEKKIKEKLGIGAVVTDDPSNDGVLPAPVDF
Rv3671c protease: inhibitors of M. tuberculosis serine protease Rv3671c; P9WHR9; inhibition, % at 5.96 µM; hit rate 0.048% among 320,000; AID 2606; in the data active = inhibition above about 38%;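 note: extracellular domain of Rv3671c used as enzyme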
GDH-TPI counter-1: counter-screen for M. tuberculosis FBA inhibitors: GDH-TPI coupled enzymes; GDH-TPI coupled enzyme counterscreen, NADH absorbance; inhibition, % at 4.8 µM; hit rate 1.2% among 360,000; AID 588335; in the data active = inhibition above about 30%
Mtb FBA confirm: Mtb FBA inhibition, confirmed. inhibition, % at 1 µM. AID 651616. hit rate 78% among 5,600. purified M. tuberculosis FBA, fluorescence read-out. shares compounds with Mtb FBA inh
GDH-TPI counter-2: GDH-TPI inhibition counter-screen for FBA inhibitors | shares compounds with Mtb FBA inh | GDH-TPI coupled enzyme counterscreen, fluorescence | inhibition, % at 1 µM | hit rate 81% among 5,600 | AID 652141; in the data active = inhibition above about 10%
GDH-TPI DR: counter-screen for M. tuberculosis FBA inhibitors: GDH-TPI dose response | AID 652145 | shares compounds with Mtb FBA inh | GDH-TPI coupled enzyme assay, fluorescence, artifact counterscreen | IC50, µM | hit rate 79% among 170; call rule not given here
Large screens that a line does not name were inactive (follow-up assays come after a bar, where shown). Cut-off read from the data, not from the text of the source, unless noted: active = inhibition above about 27%; inactive = the rest.

O=[N+]([O-])c1ccc(Sc2ccccn2)nc1	none
CC(C)Cn1cc(C(=O)NCCCN2CCCC2=O)c2c3ccccc3n(C)c2c1=O	Mtb FBA inh 33 | Mtb FBA confirm inactive | GDH-TPI counter-2 inactive
Cc1ccc2[nH]ccc(=O)c2c1	Mtb FBA inh 30 | Mtb FBA confirm 52 | GDH-TPI counter-2 39
COc1cc2c(cc1O)C[C@H]1c3c(cc(O)c(OC)c3-2)CCN1C	Mtb FBA inh 47 (no result: RecA splice inh) | Mtb FBA confirm 32 | GDH-TPI counter-2 23
Cc1cc(=O)oc2cc(OCc3ccc(C(=O)N4CCN(c5ccccc5)CC4)cc3)ccc12	Mtb FBA inh 43.5 | Mtb FBA confirm 121.5 | GDH-TPI counter-2 88.8
C=CCOCCn1[nH]c2ccccc2c1=O	Mtb FBA inh 47 (no result: RecA splice inh) | Mtb FBA confirm 130 | GDH-TPI counter-2 108
N#Cc1ccc(OCC(=O)NC2CCCCCC2)cc1	none (no result: RecA splice inh)
O=C(Cc1ccccc1)N1CCCC(c2nc(-c3cccs3)no2)C1 (configuration not stated)	none
CCCc1cc(=O)oc2cc(C)cc(OCC(=O)NCc3ccncc3)c12	Mtb FBA inh 61 | Mtb FBA confirm 53 | GDH-TPI counter-2 41
Cc1cc(N2CCOCC2)nc2ccc(NC(=O)CCC(=O)N3CCC4(CC3)OCCO4)cc12	Mtb FBA inh 58 | Mtb FBA confirm active | GDH-TPI counter-2 active
Oc1ccc(Cl)cc1C=Nc1ccc2c3c(cccc13)CC2	Mtb FBA inh 51.5 (no result: UGM FP inh) | Mtb FBA confirm 34.7 | GDH-TPI counter-2 18.8
COc1ccc(C(=O)NCc2cccnc2)cc1S(=O)(=O)N1CCOCC1	none
CCOC(=O)N1CCN(C(=O)c2cc(COc3c(F)cccc3F)on2)CC1	none
Cc1cccc(NS(=O)(=O)c2ccccc2)n1	Mtb FBA inh 29.1 | Mtb FBA confirm 69.2 | GDH-TPI counter-2 59.2
CCCCc1cc(=O)oc2c(C)c(OCc3nn[nH]n3)ccc12	Mtb FBA inh 28 | Mtb FBA confirm 59 | GDH-TPI counter-2 43
Cc1cccn2c(=O)c(/C=C(\C#N)C(=O)NC3CCS(=O)(=O)C3)c(Oc3ccc(F)cc3)nc12 (configuration not stated)	Mtb FBA inh 32 | Mtb FBA confirm active | GDH-TPI counter-2 active
O=C(CSc1nnc(-c2ccccc2)o1)NC1CCS(=O)(=O)C1 (configuration not stated)	none
Cc1cccc(C=Nc2ccc3c4c(cccc24)CC3)c1O	Mtb FBA inh 36.5 | Mtb FBA confirm 54.4 | GDH-TPI counter-2 54.5
CCN(CC)CCNS(=O)(=O)c1ccc2c3c(cccc13)C(=O)N2	Mtb FBA inh 54 | Mtb FBA confirm 61 | GDH-TPI counter-2 60
CCOC(=O)C1CCCN(c2oc(-c3ccc(F)cc3)nc2C#N)C1 (configuration not stated)	Mtb FBA inh 30 | Mtb FBA confirm active | GDH-TPI counter-2 197
COc1ccc(NC(=O)C2(C)Cc3c(-c4ccc(N(C)C)cc4)ccnc3O2)cc1 (configuration not stated)	Mtb FBA inh 33.5 (no result: Mtb betalactam, UGM FP inh, RecA splice inh, Rv3671c protease) | Mtb FBA confirm 104.3 | GDH-TPI counter-2 91.3
CCCOC(=O)C1=C(C)NC2=C(C(=O)CC(C)(C)C2)C1c1cccnc1 (configuration not stated)	Mtb FBA inh 36 (no result: RecA splice inh) | Mtb FBA confirm active | GDH-TPI counter-2 active
O=C(c1ccccc1)N(CCCl)C(=O)N(CCCl)C(=O)c1ccccc1	none (no result: Mtb betalactam, UGM FP inh, RecA splice inh, Rv3671c protease)
O=C1CC(c2ccccc2)=NN1c1nc(-c2ccccc2)cs1	none
CCCN(CCC)CCNC(=S)Nc1ccc2nc3n(c(=O)c2c1)CCCCC3	none
CC(=O)C(Sc1ccc2nnc(-c3cccnc3)n2n1)C(C)=O	none
Nc1ccccc1C(=O)OCC(=O)N1CCc2ccccc21	Mtb FBA inh 35 (no result: Mtb betalactam, UGM FP inh, Rv3671c protease) | Mtb FBA confirm 59 | GDH-TPI counter-2 43
CNC(=O)C(C#N)(Cc1cc(C(C)=O)ccc1OC)Cc1cc(C(C)=O)ccc1OC	Mtb FBA inh 36.8 | Mtb FBA confirm inactive | GDH-TPI counter-2 inactive
O=C1CN(C(=O)CN2CCN(S(=O)(=O)c3ccccc3F)CC2)c2ccccc2N1	none (no result: Mtb betalactam, UGM FP inh, RecA splice inh, Rv3671c protease)
CC(C(=O)Nc1ccc(C#N)cc1)N(C)Cc1cccs1 (configuration not stated)	Mtb FBA inh 77 | Mtb FBA confirm 50 | GDH-TPI counter-2 40
O=C1NC(=O)c2cc(NC(=O)c3cccc4ccccc34)ccc21	none
CC(C)CC(=O)Nc1ccc2nn(-c3ccccc3)nc2c1	Mtb FBA inh 72 | Mtb FBA confirm inactive | GDH-TPI counter-2 inactive
COc1ccc(-c2c(-c3cc(OC)cc(OC)c3)n(C)c3ccc(-c4ccc(S(N)(=O)=O)cc4)cc23)cc1	Mtb FBA inh 54 (no result: RecA splice inh) | Mtb FBA confirm 53 | GDH-TPI counter-2 47
Cc1c(OC(C)C(=O)NCc2ccccn2)ccc2c3c(c(=O)oc12)CCCC3 (configuration not stated)	Mtb FBA inh 68.4 | Mtb FBA confirm inactive | GDH-TPI counter-2 inactive
Cc1ccc2cc3cc(C(=O)NC4CCCCC4)oc3nc2c1	Mtb FBA inh 39 | Mtb FBA confirm active | GDH-TPI counter-2 active
COc1cccc(-c2nc(-c3ccccc3)c(-c3ccccc3)[nH]2)c1OCC(=O)O	Mtb FBA inh 84.1 (no result: Rv3671c protease) | Mtb FBA confirm 69.9 | GDH-TPI counter-2 53.5
NC(=O)c1ccccc1OCc1cccc2ccccc12	none
COC(=O)CN(c1ccc2c(c1)OCCO2)S(=O)(=O)c1ccccc1	Mtb FBA inh 36.7 | Mtb FBA confirm inactive | GDH-TPI counter-2 inactive | GDH-TPI DR inactive
O=C1c2c(O)cccc2C(C2OC(CO)[C@@H](O)[C@H](O)[C@H]2O)c2cc(CO)cc(O)c21 (some centres not stated)	none (no result: RecA splice inh)
Cc1ccccc1NC(=O)C1CCCN1/C=C/C(=O)C(F)(F)F (configuration not stated)	none
CN1CCc2cc(O)cc3c2[C@H]1Cc1ccc(O)c(O)c1-3	none
Cc1ccc(C(=O)N2CCCC(C(F)(F)F)C2)cc1S(=O)(=O)N1CCCCC1 (configuration not stated)	none

Compound activity from PubChem BioAssay.
